Screening results deposited in PubChem by several laboratories.
tim23-1 inh – growth inhibitors of tim23-1 mutant yeast; S. cerevisiae tim23-1 growth, BacTiter-Glo luminescence, 24 h; inhibition, % at 20 µM; hit rate 1.3% among 330,000;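 active means growth inhibition of the mutant yeast at or above 50%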;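 further: temperature-sensitive mutant grown at 25 °C; plate controls were DMSO-treated mutant yeast for no effect and medium wells lacking yeast for full effect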
PfHsp90 set2 – inhibits growth of yeast expressing Plasmodium falciparum Hsp90; inhibition, % at 9.4 µM; hit rate 0.32% among 310,000; S. cerevisiae expressing PfHsp90, BacTiter-Glo ATP, 48 h; yeast lacking PDR1 and PDR3 efflux regulators;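 active means every replicate shows inhibition above about 80%, whatever the replicate mean, limit read from the data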;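 further: 0% = DMSO neutral controls and 100% = 20 µM radicicol positive controls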
tim10-1 inh – growth inhibitors of tim10-1 mutant yeast; S. cerevisiae tim10-1 ts strain growth, BacTiter-Glo, 24 h; inhibition, % at 20 µM; hit rate 2.2% among 330,000; AID 463190;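 active means inhibition of at least 40%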;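 further: mutant grown at 25 °C; 0% = DMSO wells with yeast and 100% = wells holding no yeast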
Rce1 inhib – inhibitors of yeast Ras-converting enzyme; yeast membranes, quenched prenylated peptide cleavage fluorescence; AID 2563; calls only; hit rate 0.27% among 290,000;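 active means fall in fluorescence gain of 50% or more versus controls, with final raw signal at or below 3038400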;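 further: plate controls were neutral control wells for no effect and wells lacking membranes for full effect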
Target sequence (Q03530 whole entry, looked up): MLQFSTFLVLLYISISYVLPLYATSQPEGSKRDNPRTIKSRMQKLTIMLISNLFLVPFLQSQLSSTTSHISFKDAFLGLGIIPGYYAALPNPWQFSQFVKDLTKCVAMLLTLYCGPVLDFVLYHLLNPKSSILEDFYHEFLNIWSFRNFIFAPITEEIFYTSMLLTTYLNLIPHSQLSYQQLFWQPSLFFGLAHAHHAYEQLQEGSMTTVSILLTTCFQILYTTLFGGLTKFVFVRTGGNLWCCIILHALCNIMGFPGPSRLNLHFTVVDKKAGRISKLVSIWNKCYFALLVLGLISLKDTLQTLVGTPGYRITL
TIM10 inh – TIM10 yeast growth inhibition; hit rate 1.4% among 330,000; S. cerevisiae TIM10 strain growth, BacTiter-Glo luminescence, 24 h; AID 463195; inhibition, % at 10 µM;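 active means inhibition of 40% or more at the single tested concentration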;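 further: wild-type TIM10 isogenic control strain grown at permissive 25 °C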
tim10-1 confirm – tim10-1 yeast growth inhibition, confirmed. shares compounds with tim10-1 inh. S. cerevisiae tim10-1 ts strain growth, BacTiter-Glo, 24 h. inhibition, % at 20 µM. hit rate 56% among 7,400. AID 463213;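 active means inhibition of yeast growth at or above a set limit in either of two repeat tests at 20 µM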;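 further: tim10-1 mutant grown at permissive 25 °C to find synthetic lethal compounds; 0% = DMSO yeast wells and 100% = medium wells without yeast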
Starred values were filed as active, the others as inactive; i = inactive; u = inconclusive; x = no result shown; + = active, no number. Compounds with a hit are over-represented: about 3.7% of the library has one in this group of screens.

SMILES | tim23-1 inh | PfHsp90 set2 | tim10-1 inh | Rce1 inhib | TIM10 inh | tim10-1 confirm
CC(=O)Nc1ccc2oc(-c3ccccc3Br)nc2c1 | 7 | -27 | -28 | i | 11 | x
CC(C)c1ccc(S(=O)(=O)N2CCN(CC(=O)Nc3ccc4c(c3)OCO4)CC2)cc1 | 35 | -10 | 52* | x | 20 | 40*
COc1ccccc1/C=C/C(=O)NCC(=O)N/N=C/c1cc(Br)ccc1OC | 11 | 8 | 28 | i | 8 | x
CC[N+](CC)(CC#Cc1ccccc1)CC(=O)c1ccc(Cl)cc1 | 22 | -5 | 51* | i | -5 | 45*
C/C(=N\O)c1ccc2c3ccccc3n(C)c2c1 | 46 | x | 44* | i | 18 | 23
COc1ccc(S(=O)(=O)n2nc(OC(=O)c3cccs3)cc2NC(=O)c2cccs2)cc1 | 8 | -29 | 45* | i | -5 | 30*
CC(=O)N1c2c(cc(Br)cc2S(=O)(=O)NCC2COc3ccccc3O2)CC1C (configuration not stated) | 25 | -8 | 19 | x | 9 | x
CCOC(=O)N1CCC(NC(=O)c2ccc3c(c2)N=C(CC)c2ccccc2S3)CC1 | 40 | -22 | 45* | i | 11 | 13
CCOC(=O)N1CCC(NC(=O)c2ccc3c(Cl)c4c(nc3c2)CCCC4)CC1 | 42 | -31 | 41* | x | 21 | 17
O=C(c1nc2ccccc2s1)N1CCN(c2ccccn2)CC1 | 28 | -9 | 45* | x | 10 | 27
CC1(C)CC2CC(C)(CN2S(=O)(=O)c2cccc(N)c2)C1 (configuration not stated) | 27 | 22 | 48* | i | 35 | 39*
CCOC(=O)c1c(NC(=O)c2c(C(=O)O)cccc2[N+](=O)[O-])sc(C)c1C | -7 | 7 | 0 | i | 14 | x
CCn1c(=S)[nH]c2cc(S(=O)(=O)N3CCCCC3)ccc21 | 3 | -19 | -11 | i | 1 | x
CCOc1ccc(N2C(=O)/C(=C\c3ccccc3OC)S(=O)(=O)C2c2cccc([N+](=O)[O-])c2)cc1 (configuration not stated) | 34 | 110* | 45* | i | 16 | 41*
CCCCCCCCCCOC(=O)Cn1c(COc2ccccc2C)[n+](C)c2ccccc21 | -18 | u | 70* | + | 25 | -63
COc1ccc2cc(CCNC(=O)c3c(-c4ccccc4Cl)noc3C)c(=O)[nH]c2c1 | 12 | 12 | 41* | i | 8 | 11
NC(=N\N=Cc1ccco1)/C(N)=N/N=Cc1ccco1 | x | 11 | x | x | x | x
O=C1/C(=C/c2cccs2)CCC/C1=C\c1cccs1 | 33 | -3 | -9 | i | -1 | x
O=[N+]([O-])CC1(n2nc3ccccc3n2)CCCCC1 | 3 | 8 | 11 | i | 6 | x
O=C(/C=C/c1ccccc1)CC(O)(c1ccccc1)C(F)(F)F (configuration not stated) | 31 | -23 | 45* | i | 27 | 39*
Cc1ccc(S(=O)(=O)CCC(=O)N(CCCN2CCOCC2)c2nc3ccccc3s2)cc1 | 18 | -17 | 42* | i | 35 | 42*
CNCc1ccccc1Sc1cccc(O)c1 | 9 | -84 | -3 | i | 6 | x
Cc1ccc(/C(N)=N/OC(=O)C(C)c2ccc([N+](=O)[O-])cc2)cc1 (configuration not stated) | 42 | 3 | 46* | i | 38 | 51*
O=c1cc[nH]c2c1ccc1cccnc12 | 11 | -4 | -17 | i | -2 | x
CCCc1cc(=O)oc2cc(OCC(=O)NCCc3c[nH]c4ccccc34)ccc12 | 1 | -6 | 0 | i | 0 | x
SMILES | tim23-1 inh | PfHsp90 set2 | tim10-1 inh | Rce1 inhib | TIM10 inh | tim10-1 confirm
CCc1ccc(NC(=O)c2sc3nc4n(c(=O)c3c2C)CCC4)cc1 | 34 | 15 | 44* | i | -11 | 12
CCCn1c(-c2cccs2)nc2ccccc21 | 38 | 2 | 41* | i | 15 | 0
Cc1ccc(NC(=O)c2ccc(C)cc2)cc1 | 7 | -30 | -16 | i | -15 | x
Cc1cccc2cc(COC(=O)c3ccccn3)c(=O)[nH]c12 | 8 | 15 | 9 | i | 3 | x
O=C(O)c1ccc(N=Nc2c(O)ccc3ncccc23)cc1 | 37 | -24 | 42* | i | 15 | 34*
Cc1csc(NC(=O)c2ccc3c(=O)n4c(nc3c2)CCCCC4)n1 | 28 | 23 | -6 | i | 16 | x
